Records with an inconclusive call do not appear. A call without a number means that no potency is given here. The source made the active and inactive calls. Unless noted, the call rests on the fitted dose curve; in most records, active means well fitted curve in the direction sought with a large enough effect; inconclusive means small, poorly fitted or top-dose-only effect, or another doubt; inactive means no such curve, though single readings can be large; an effect the other way counts as inactive or inconclusive.
Legend:
[1] = biological target: Glutathione peroxidase 1 (Homo sapiens) (UniProt P07203); assay: Primary qHTS Assay for Inhibitors of Recombinant Selenoprotein Glutathione Peroxidase 1 (GPX1) (AID 1845191); further: nearly all actives have a fitted effect of over 65% in size; further: potency means the concentration at half of the fitted maximal effect
Procedure, shortened: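 GR-coupled readout: NADPH consumption tracked by fluorescence, ex 340/em 450 nm, at t=0 and after 15 min at RT. Final mix 10 nM GPX1, 1 mM GSH, 0.5 mM CHP, 0.5 mM NADPH, 100 nM GR, 0.01% BSA, following 30 min enzyme–compound preincubation.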

[2] = biological target: Phospholipid hydroperoxide glutathione peroxidase GPX4 (Homo sapiens) (UniProt P36969); assay: Primary qHTS Assay for Inhibitors of Recombinant Selenoprotein Glutathione Peroxidase 4 (GPX4) (AID 1845192); further: nearly all actives have a fitted effect of over 65% in size; on activity change, negative = inhibition: series mostly up to about 50 µM
Procedure, shortened: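 Steps: GPX4 plus compound, 30 min RT; add GR/GSH/NADPH master mix; start with cumene hydroperoxide; read 340/450 nm fluorescence at 0 and 15 min. Finals were 200 nM GPX4, 1 mM GSH, 0.5 mM CHP, 0.5 mM NADPH, 100 nM GR.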

[3] = biological target: Luciferin 4-monooxygenase (Photinus pyralis) (UniProt P08659); assay: Primary firefly luciferase (FLuc) qHTS assay for identification of artifact compounds. (AID 1845220); further: nearly all actives have a fitted effect of over 60% in size; on activity change, negative = inhibition: series mostly up to about 54 µM
Procedure, shortened: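 Enzymatic FLuc inhibition assay: compounds pre-exposed to luciferin/ATP (10 uM each) for 15 min, then purified P. pyralis enzyme at 10 nM added. Read-out: luminescence at 5 min.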

[4] = Primary fluorescence-based thiol-reactive (MSTI) qHTS assay for identification of artifact compounds. (AID 1845221); further: nearly all actives have a fitted effect of over 65% in size; further: potency means the concentration at half of the fitted maximal effect;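 on activity change, negative = thiol reactive: series mostly up to about 54 µM; thiol-reactive compounds lower the probe fluorescence signal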
Procedure, shortened: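 Curve-fitted percent inhibition (4-parameter Hill) derived from fluorescence, Ex 525/Em 598 nm, scaled with Acetyl-MSTI and MSTI; 1 h incubation at room temperature.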

[5] = test system: Nanoluciferase (engineered Oplophorus gracilirostris luciferase); assay: Primary Nanoluciferase (NLuc) qHTS assay for identification of artifact compounds. (AID 1845222);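 further: NLuc secreted into diluted conditioned medium of S16 cells; series mostly up to about 54 µM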
Procedure, shortened: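 S16 cell supernatant NLuc, 1:55; cpds qHTS; 15 min RT dark; Nano-Glo substrate 1:100, 5 min; luminescence; Hill fit of % inhibition.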

[6] = Primary redox qHTS assay for identification of artifact compounds. (AID 1845223)
Procedure, shortened: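 Redox-cycling detection via DTT (250 uM final) oxidation coupled to Amplex Red (25 uM)/HRP (250 mU/mL) in HBSS. 15 min preincubation plus 30 min after DTT, room temperature. Ex/Em 525/598 nm; 4-parameter Hill fit against DMSO and 10 uM DA3003.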

[7] = qHTS drug screen for cell cycle checkpoint inhibitors in PARPi-resistant BRCA-mutant ovarian cancer cell lines. (AID 1963452; calls by dose curve); settings: PEO1/OlaR viability, CellTiter-Glo luminescence, 96 h, stronger effect = lower value
Procedure, shortened: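 PEO1, PEO4 and PEO1/OlaR ovarian cancer cells, 600 per well, exposed 96 h at 37C to a dilution series. Viability read by CellTiter-Glo luminescence, normalized to DMSO and empty wells; activity summarized as Z-AUC.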

[8] = measured here: PEO1 parental Z-AUC

Chain of Phospholipid hydroperoxide glutathione peroxidase GPX4 (Homo sapiens) (P36969 whole entry, looked up): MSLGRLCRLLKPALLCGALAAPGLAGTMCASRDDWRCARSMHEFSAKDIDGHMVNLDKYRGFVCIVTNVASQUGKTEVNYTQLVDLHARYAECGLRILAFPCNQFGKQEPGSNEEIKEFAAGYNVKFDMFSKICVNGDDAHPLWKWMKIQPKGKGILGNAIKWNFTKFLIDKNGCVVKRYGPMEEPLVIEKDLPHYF
Chain of Glutathione peroxidase 1 (Homo sapiens) (P07203 whole entry, looked up): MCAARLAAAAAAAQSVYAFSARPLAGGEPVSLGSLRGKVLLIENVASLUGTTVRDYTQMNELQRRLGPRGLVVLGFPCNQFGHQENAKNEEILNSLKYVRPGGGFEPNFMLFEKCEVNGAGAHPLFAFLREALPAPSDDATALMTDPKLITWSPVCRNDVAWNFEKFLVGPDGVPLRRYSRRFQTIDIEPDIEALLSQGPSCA

SMILES | Potency [1] | Potency [2] | Potency [3] | Potency [4] | Potency [5] | Potency [6] | Z-AUC [7] | Z-AUC [7, 8] | Z-AUC ([7]; measured here: PEO4 Z-AUC) | activity change, negative = inhibition [3] | activity change, negative = thiol reactive [4] | activity, negative = inhibition [5] | redox activity (% of DA3003) [6]
Cc1nc2sc(C(=O)NCc3ccncc3)c(N)c2c(C)c1Cl | 12.8 µM (active) | inactive | inactive | inactive | inactive | inactive | – | – | – | – | – | – | –
CC1(CCOC2OC(CO)C(O)C(O)C2O)CCC23OC2(C1)C(O)CC1C(C)(C(=O)O)CCCC13C (stereo unspecified) | inactive | inactive | inactive | inactive | inactive | inactive | – | – | – | – | – | – | –
COc1c(Nc2ncc(Cl)c(N[C@H]3[C@@H](C(N)=O)[C@@H]4C=C[C@H]3C4)n2)ccc2c1CC[C@@H](N1CCOCC1)CC2 | inactive | inactive | inactive | inactive | inactive | inactive | 0.583 (inactive) | 0.18 | 0.103 | – | – | – | –
C=C1CC[C@@H]2[C@](C)(CO[C@@H]3O[C@H](CO)[C@@H](O)[C@H](O)[C@H]3O)[C@H](O)CC[C@@]2(C)[C@@H]1C/C=C1/C(=O)OC[C@H]1O | inactive | inactive | inactive | 13 µM (active) | inactive | inactive | – | – | – | – | – | – | –
Cc1cc(OCc2nnc(SC3CCCC3)n2-c2cccnc2)ccc1-c1ccc(S(C)(=O)=O)cc1 | inactive | inactive | inactive | inactive | inactive | inactive | -1.33 (inactive) | -3 | -2.2 | – | – | – | –
O=C(COc1cccc2c(=O)[nH]ccc12)c1ccccc1 | inactive | inactive | inactive | inactive | inactive | inactive | – | – | – | – | – | – | –
CC/C=C/CC1=C(CCCCC(CCC(=O)O)OC(C)=O)CCC1=O (stereo unspecified) | inactive | inactive | inactive | inactive | inactive | inactive | – | – | – | – | – | – | –
C=C1[C@H](OC(C)=O)[C@H]2[C@@H](OC(C)=O)[C@](C)(OC(C)=O)C[C@]2(OC(C)=O)C(=O)[C@H](C)/C=C/C(C)(C)C(=O)[C@H](OC(=O)C(C)C)[C@H]1OC(C)=O | inactive | inactive | inactive | inactive | inactive | inactive | – | – | – | – | – | – | –
C=CC1C(OC2OC(CO)C(O)C(O)C2O)OC=C(C(=O)OC)C1CC(=O)OCC1C(C)C(O)CC1C(CO)COC(=O)CC1C(C(=O)O)=COC(OC2OC(CO)C(O)C(O)C2O)/C1=C\C (stereo unspecified) | inactive | inactive | – | – | – | – | – | – | – | -4.67% [at 11.6 µM] (inactive) | 7.86% [at 11.5 µM] (inactive) | -0.732% [at 11.6 µM] (inactive) | 14.1% [at 11.5 µM] (inactive)
Cc1ccccc1-n1c([C@H](C)Nc2nc(N)nc3nc[nH]c23)nc2cccc(C)c2c1=O | inactive | inactive | inactive | inactive | inactive | inactive | – | – | – | – | – | – | –

— PubChem BioAssay (NCATS)
